Screening results deposited in PubChem BioAssay by several laboratories.
BoNT A protease – inhibitors of Botulinum neurotoxin A light chain protease. multiplex microsphere protease substrate cleavage, flow cytometry. inhibition, % at 10 µM. 0.17% of 360,000 active
BoNT F protease – inhibitors of Botulinum neurotoxin F light chain protease. Multiplex microsphere protease cleavage assay, flow cytometry. inhibition, % at 10 µM. 0.22% of 360,000 active. AID 588497; in the data active = inhibition above about 35%, passing the limit was not always enough; inconclusive = no clear call, values can overlap the other calls
PfHsp40 yeast – rescue of PfHsp40-mediated yeast toxicity | S. cerevisiae expressing PfHsp40, growth rescue, ATP luminescence | growth rescue, % at 12.5 µM | 0.68% of 340,000 active | AID 504582; in the data active = growth rescue above about 28%, passing the limit was not always enough; inconclusive = no clear call, values can overlap the other calls;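 note: yeast W303a lacking pdr1 and pdr3 grown in galactose medium; growth measured after three days at 30 °C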
Autofluor counter – flagged as autofluorescent in microsphere protease counterscreen; compound autofluorescence counterscreen, microsphere flow cytometry; active compounds read high; 3.1% of 360,000 active; fluorescence intensity (concentration not given with the values); AID 624483; in the data active = fluorescence intensity above about 16000; inconclusive = no clear call, values can overlap the other calls
MazEF act – increases E. coli MazEF RNase cleavage of RNA | P0AE70 | FAM/BHQ RNA-DNA oligo cleavage fluorescence, 5 h | activation, % at 20 µM | 0.32% of 350,000 active | AID 504720; in the data active = activation above about 50%
Target sequence (P0AE70 whole entry, looked up): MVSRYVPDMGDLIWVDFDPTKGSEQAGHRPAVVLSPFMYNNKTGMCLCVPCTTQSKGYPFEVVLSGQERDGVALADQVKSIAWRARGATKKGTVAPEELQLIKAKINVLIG
Anthrax LF prot – inhibitors of Bacillus anthracis lethal factor protease; P15917; multiplex microsphere protease cleavage assay, LF; inhibition, % at 10 µM; 0.12% of 360,000 active
Large screens that a line does not name were inactive. Most compounds without a hit are left out; they make up all but 4.3% or so of the library. Cut-off read from the data, not from the text of the source, unless noted: active = inhibition above about 30%; inconclusive = no clear call, values can overlap the other calls; inactive = below that.

COC(=O)C1=C(C)NC(=O)NC1c1ccccc1 (stereo not drawn)	Autofluor counter 23564
CCn1c(SCC(N)=O)nnc1-c1ccco1	none
CC(C)(C)c1ccccc1OCC(=O)Nc1ncn[nH]1	none
CCCCN1C(=O)/C(=C/C=C2\SCCN2C)SC1=S	MazEF act 530
Cc1noc(C)c1C(=O)OCC(=O)c1c[nH]c2ccccc12	BoNT A protease 47, Anthrax LF prot 53
COC(=O)c1ccc2c(c1O)C(=O)c1ccccc1C2=O	PfHsp40 yeast 342
CCCCc1ccc(NC=C2C(=O)OC3(CCCCC3)OC2=O)cc1	none
O=C(CCCC(=O)c1ccccc1)NCc1ccccc1	none
COc1ccc(C(=O)Nc2ccc3c(c2)nc(CCNC(C)=O)n3C)cc1	Autofluor counter 20535
COC(=O)c1ccc(OCC(=O)c2ccccc2OC)cc1	BoNT A protease inconclusive, Autofluor counter 20757
Cc1ccc2nc(SCC(=O)Nc3ccc(C)c(Cl)c3)nc(=O)n2c1	MazEF act 74
CCn1nnc2c(=O)oc3ccccc3c21	none
COCCNC(=O)c1ccc(Cn2c(=S)[nH]c3cc4c(cc3c2=O)OCO4)cc1	Autofluor counter 22929
Cc1ccc(S(=O)(=O)Nc2nsc(N)n2)cc1	Autofluor counter 17173
CC1CCCCN1C(=O)c1cc(-c2ccc(Cl)c(Cl)c2)on1 (stereo not drawn)	BoNT A protease inconclusive, Autofluor counter 22609
Cc1ccc(SCc2c(C(=O)N/N=C/c3cccs3)nnn2-c2nonc2N)cc1	none (no result: PfHsp40 yeast)
CN(c1ccccc1)S(=O)(=O)c1cc(C(=O)NCc2ccco2)ccc1Cl	none (no result: PfHsp40 yeast)
CCN(CC)CC(=O)c1ccc(-c2ccccc2)cc1	none
CP(=O)(Nc1ccccc1)C(Cl)(Cl)Cl (stereo not drawn)	none
COc1ccc(N=Nc2ccc(O)c3ncccc23)cc1	none
CC(C(=O)N1CCN(c2ccc(Cl)cc2)CC1)c1ncc(C(F)(F)F)cc1Cl (stereo not drawn)	Autofluor counter 16547
CC(C)(C)SCCNS(=O)(=O)c1ccc2ccccc2c1	Autofluor counter 23401
CCOC(=O)C1=C(CC)OC(N)=C(C#N)C1c1ccc(OC)cc1OC (stereo not drawn)	BoNT A protease inconclusive, Autofluor counter 19947
O=C1N=C(N2CCOCC2)S/C1=C\c1cccs1	none
CCC1C(=O)N(c2nc(C)cc(C)n2)N=C1C (stereo not drawn)	Autofluor counter 19066
COc1ccccc1C(=O)NC(CCSC)C(=O)NCC(c1ccco1)N(C)C (stereo not drawn)	Autofluor counter 21152
O=C1Nc2ccc3sc4ccccc4c3c2C1=O	none (no result: BoNT A protease, BoNT F protease, Autofluor counter, Anthrax LF prot)
CCCc1nc2n[nH]c(N)c2c2c1COC(C)(C)C2	Autofluor counter 21384
O=C(NCCCn1ccnc1)Nc1ccc(Cl)c(Cl)c1	PfHsp40 yeast 45.6
O=C(COc1ccc(F)cc1)N/N=C/c1cccc2cccnc12	Autofluor counter inconclusive
CCN(CC)S(=O)(=O)c1csc(C(=O)OCC(=O)c2ccccc2)c1	Autofluor counter 17304
CN(C)C(=O)CSc1n[nH]c(=O)n1CCc1ccccc1	none
CCOC(=O)c1sc(NC(=O)CSc2nc(C)cc(-c3ccccc3)n2)c(C#N)c1C	Autofluor counter 19559
CCCCN(C)c1c(C)nc2ccc(C(=O)N3CCN(C(C)=O)CC3)cn12	none (no result: PfHsp40 yeast, MazEF act)
COc1ccc(S(=O)(=O)N(CCc2ccccc2)CC(=O)NC(C)C)cc1	Autofluor counter 22967
Cc1cc(C)cc(N(CCC#N)C(=O)CSc2ncnc3sccc23)c1	none
Cc1ccc(C)c(NC(=O)CSc2nnc(-c3ccncc3)n2N)c1	Autofluor counter 21109
Cc1ccc(S(=O)(=O)Nc2ccc(O)c3cccnc23)cc1	none
CC1CCCN(CCCNS(=O)(=O)c2ccc3c(c2)CCN3C(=O)C2CC2)C1 (stereo not drawn)	none
C/C=C/c1ccc(OCCOc2cc(C=O)ccc2OC)c(OC)c1	PfHsp40 yeast 39
COc1cccc(C(C(=O)NC2CCCCC2)N(C(=O)Cc2cccs2)c2ccc(-n3cnnn3)c(OC)c2)c1 (stereo not drawn)	Autofluor counter 22984
COc1ccccc1OCCSc1nc2ccccc2n1CC(N)=O	none
COC(=O)CSc1nnc(C)n1-c1cccc(C#N)c1	Autofluor counter 17539
Cc1cccc(-n2nc3c(c2NC(=O)c2ccco2)CSC3)c1C	Autofluor counter 20718
FC(F)(F)c1cccc(N2CCN(Cc3cccnc3)CC2)c1	Autofluor counter 16207
COc1ccc([C@@]2(O)c3c(ccc(CC=C(C)C)c3O)NC(=O)[C@@H]2OC)cc1	none
COC(=O)C1C(=O)C2=C(CC1C)NC(C)=C(C(=O)OC(C)C)C2c1ccc(OC)c(O)c1 (stereo not drawn)	Autofluor counter 22658
CN1CCN(C2CN(Cc3cn(Cc4cccc(C(F)(F)F)c4)nn3)S(=O)(=O)C2)CC1 (stereo not drawn)	none (no result: PfHsp40 yeast, MazEF act)
CCOC(=O)c1c(C)[nH]c(C(=O)CN2CCOCC2)c1C	Autofluor counter 23350
CCOc1ccc(NC(=O)c2ccc(F)c(S(=O)(=O)N3CCN(c4ccccn4)CC3)c2)cc1	BoNT A protease inconclusive, Autofluor counter 16376
CC(C)(C)C(=O)NC1(C(F)(F)F)N=C2SCCN2C1=O (stereo not drawn)	none
O=C(NCc1cccnc1)C1CCCN(Cc2cnn(-c3ccccc3)c2-n2cccc2)C1 (stereo not drawn)	Autofluor counter 23887
O=C(CN1CCN(Cc2ccc(F)cc2)CC1)NCc1ccccc1	BoNT F protease inconclusive
O=C(CNC(c1ccccc1)c1ccccc1)NCc1ccccc1Cl	none
CCn1c(SCC(=O)Nc2ccc(C(C)=O)cc2)nc2nc3c(cc2c1=O)CCCC3	BoNT A protease inconclusive, Autofluor counter 23239
c1ccc(-c2ccc(-n3ccnc3)cc2)cc1	none
O=C(Nc1ccc2c(c1)CCCN2C(=O)c1ccccc1)c1ccccc1	none
COc1ccccc1CNC(=O)N1CCN(c2ccccc2Cl)CC1	none
Cc1cc(/C=C(\C#N)C(=O)Nc2ccccc2)c(C)n1-c1ccc2c(c1)OCO2	Autofluor counter 20884
CC1CC(=O)C2=C(C1)OC(N)=C(C#N)C2c1coc2ccccc2c1=O (stereo not drawn)	MazEF act 85.1
